Several values for one entry are separate records, joined by “and”; a condition that tells them apart may be missing. Identical values can stand only once. Compounds without any hit were thinned out: in the full panel of roughly 83,000, 20% have a hit.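 Single-dose data. Exposure time 48 hours. Values below 10 considered active.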 A number with no mark means an inactive call. Activity calls are given as the source filed them.

The test deals with MDA-MB-468 breast. Put plainly: NCI-60 one-dose screen, 48 h (100 = growth as untreated, 0 = no growth, -100 = all killed). The conditions noted are these: 10 µM unless noted.
As for `O=C1Nc2ccccc2/C1=C/c1c[nH]c2ccccc12`, the growth is 44.4%.
Turning to `COc1ccc(C2C3=C(COC3=O)N(CCO)c3cc4c(cc32)CCC4)cc1` (stereo not given), the growth is 7.26% (active).
On to `COC1=CC(c2ccc[nH]2)=N/C1=C\c1[nH]c(C)c(C(=O)OCCn2cc(CCC[C@@H]3Cc4cc(O)ccc4C4CC[C@]5(C)[C@@H](O)CC[C@H]5C43)nn2)c1C` (stereo not given in full), for which the growth was 78%.
Take `NNCCc1ccccc1`: the growth was 113% and 89.6%.
As to `O=c1cc2oc3cc(O)c(O)cc3c(-c3ccccc3O)c-2cc1O`, the growth is 93.9%.
As to `CC1(C)CC(=O)C2=C(C1)Nc1cc3c(cc1C2c1ccc(F)cc1)OCO3` (stereo not given), the growth was 71.4%.
Consider `CC(C)C(C)(C)c1ccc(O)cc1`, for which the growth is 91.1%.
As for `COc1cc2ncnc(Nc3ccc(C(=O)/C=C/c4ccc(C(F)(F)F)cc4F)cc3)c2cc1OC`, the growth was 107%.
`CCN1C(=O)/C(=C/C(=O)OC)S/C1=N\NC(=O)c1cc2ccc1/C=C\c1ccc(cc1)/C=C\2`: the growth is 87.3%.
Turning to `CCc1c(C(=O)N[C@@H]2c3cc(Cl)ccc3CC[C@@H]2O)[nH]c(C)c1C(C)=O`, the growth is 94.1%.
In the case of `NCCNc1nc(-c2ccccc2)nc2nc(-c3ccccc3)oc12`, the growth is 18.9%.
Under `CC(C)[C@H](NC(=O)Cn1cc(C(=O)O)nn1)C(=O)O` stands 98.9%; under `COc1cc(CN)ccc1O`, 99.7%; under `CCNC(=O)N1CCc2cc(OC)c(OCCc3ccc(OC)c(N)c3)cc2C1c1ccc(C)cc1C` (stereo not given), -0.144% (active).
Take `NS(=O)(=O)c1ccc(Nc2nc(N/N=C/c3ccc(F)cc3)nc(Nc3ccccc3)n2)cc1`: the growth is 54.1%.
As to `CN1C(=O)N(C)C2Nn3c(s/c(=C\c4ccc(C(F)(F)F)cc4)c3=O)=NC21` (stereo not given), the growth was 98.5%.
In the case of `COc1ccc(-c2nn(-c3cccc(Cl)c3)cc2-c2cc(-c3cccs3)[nH]c(=S)n2)cc1`, the growth is 67.8%.
Take `CO[C@@H]1[C@H](N(C)C(=O)c2ccccc2)C[C@@H]2O[C@]1(C)n1c3ccccc3c3c4c(c5c6ccccc6n2c5c31)C(=O)NC4=O`: the growth was -12.7% (active).
Turning to `N[C@H](CS)C(=O)O`, the growth was 93.1%.
Regarding `Cc1cc(F)cc(NS(=O)(=O)c2ccc(-c3cnc(C4CC4)o3)cc2)c1`, the growth is -1.16% (active).
Consider `CN1CCN(c2nc(-c3csc(-c4ccncc4)n3)cc3ccccc23)CC1`, for which the growth was 25.8%.
As for `COc1cc([C@@H]2c3cc4c(cc3[C@H](O)[C@H]3COC[C@@H]23)OCO4)cc(OC)c1OC`, the growth was 58%.
Under `O=C(CCc1nnc2sc(-c3cc(O)c(O)c(O)c3)nn12)c1nc2ccccc2[nH]1` stands 86.8%; under `Cc1cc(=O)cc(C)n1-c1ccccc1`, 100%; under `O=C(O)CN1C(=O)c2cccc3cccc(c23)C1=O`, 95.7%.
As for `N/C(=N\C(N)=N\c1nc2ccccc2s1)c1ccncc1Cl`, the growth is 90.3%.
In the case of `Cc1ccc([N+](=O)[O-])cc1NC(=O)Nc1cccc(F)c1`, the growth was 26.9%.
As to `NNc1ncccn1`, the growth was 102%.
The figure for `O=C1NC(=O)[C@@H](c2cn3c4c(cccc24)CCC3)[C@@H]1c1c[nH]c2ccccc12` is -0.826% (active).
The figure for `COc1ccc(Cc2nn(CC(=O)N/N=C/c3ccc(Cl)cc3)c(=O)c3c(C)noc23)cc1` is 80.4%; for `O=C(Cn1c(=O)sc2nc3ccccc3nc21)Nc1ncc(Cc2cccc(Cl)c2Cl)s1` it is 107%.
Under `Clc1nc2ccc(Br)cc2cc1-c1nc2ccccc2[nH]1` stands 76.3%.
Consider `Cc1ccc(N)cc1F`, for which the growth was 100%.
Regarding `CN(CCC#N)c1ccc(/C=C(\C#N)c2cccc(C(F)(F)F)c2)cc1`, the growth is 23.4%.
Under `CCOC(=O)c1cn2c3c(cc(F)cc3c1=O)C(CC)c1ccccc1C2` (stereo not given) stands 99.4%; under `CCCCCCCCCCCCCCCCCC(=O)OCCCCCCC`, 114%; under `C[C@]12C[C@@H](c3ccoc3)OC(=O)[C@@H]1CC[C@]1(C)[C@@H]2CC[C@@H](O)[C@]1(C)O`, 88.3%.
As for `CCCCOc1ccc(/C=N/NC(N)=S)cc1`, the growth is 66.5%.
For the compound `Nc1ncnc2c1N=C(c1ccc3c(c1)OCO3)CC(c1cccc(Nc3ccnc4cc(C(F)(F)F)ccc34)c1)N2` (stereo not given), the growth was 86.6%.
On to `C[C@]1(O)CC(=O)[C@]2(O)C3=C(C=C[C@]2(O)C1)C(=O)c1c(O)cccc1C3=O`, for which the growth was -57.5% (active).
